Laboratory results taken from PubChem BioAssay (NCI).
This is part of a sample that, as a whole, favours compounds with a hit. Of some 79,000 tested, about 15% had one in any assay. Unmarked numbers belong to inactive results. Active and inactive are the calls of the source. Cut-off read from the data, not from the text of the source: active = growth inhibition above about 70%; inactive = the rest.

Assay: NCI Yeast Anticancer Drug Screen. Data for the mlh1 strain (AID 171);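 note: 0% = growth of vehicle-treated control cultures of the same strain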
Conditions: S. cerevisiae mlh1 strain growth inhibition; at 11.0 µM; stronger effect = higher value
Method in brief: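 Growth of the mutant yeast strain after compound exposure, expressed as inhibition relative to vehicle-only controls.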
Compound C[N+](C)([O-])CCCNc1c2ccccc2nc2cccc([N+](=O)[O-])c12 has a growth inhibition of 44%.
O=C(c1cc(=O)c2ccc(O)cc2o1)c1ccc(Cl)cc1Cl gave a growth inhibition of 33%.
With CCCNC(=O)OCc1c(COC(=O)NCCC)c(-c2ccc(Cl)c(Cl)c2)n2c1CCC2 the growth inhibition was -19%.
For O=C(Cc1ccccc1)NN1C(=O)C(Cl)C1c1cc(Br)cc(Br)c1O (stereo unspecified), the growth inhibition was 90% (active).
Compound CCOC(=O)C(Cc1c2ccccc2cc2ccccc12)(NC(C)=O)C(=O)OCC has a growth inhibition of -3%.
For O=[N+]([O-])/C=C/c1cc2ccc3ccccc3c2[nH]1, the growth inhibition was 83% (active).
Compound Fc1ccc(Nc2ccc3ccccc3c2)cc1 has a growth inhibition of -2%.
With O=S1(=O)CCC2=CC(C(F)(F)F)=CC(C(F)(F)F)=CN21 the growth inhibition was 67%.
O=C(Cc1ccccc1)NNc1nc(NNC(=O)c2ccncc2)nc(Nc2ccc([N+](=O)[O-])cc2)n1 showed a growth inhibition of 42%.
CCCCS/C(=C(/C#N)C(N)=O)c1cc2c([nH]1)CCCC2 showed a growth inhibition of -30%.
For CCOC(=O)/C(=C\c1cccc(C)c1)C(C)=O, the growth inhibition was 80% (active).
With NC(=S)N/N=C1\c2ccccc2CCC1CCC1(O)CCc2ccccc2C1=O (stereo unspecified) the growth inhibition was 46%.
Cc1cccc2c(Cl)c3cccc(C)c3nc12 showed a growth inhibition of 3%.
Work on CC(C)OC(=O)NNc1c(Cl)cc(Cl)cc1Cl yielded a growth inhibition of 4%.
Nc1ccc2c(c1)C(=O)c1c(F)cccc1-2 gave a growth inhibition of 0%.
N#CSCC1COc2ccccc2O1 (stereo unspecified) gave a growth inhibition of -27%.
In the case of Cc1ccc(S(=O)(=O)NC(=O)C2C(=O)CC3(CCCCC3)CC2=O)cc1, the growth inhibition is reported as 13%.
In the case of CC1=NN(C(=O)c2ccccc2O)C(=O)/C1=C/c1ccco1, the growth inhibition is reported as 71% (active).

Same assay, conditions: S. cerevisiae mlh1 strain growth inhibition; at 33.0 µM; stronger effect = higher value
For CC(CN(C)C)C(=O)/C=C/c1ccc(Cl)c(Cl)c1 (stereo unspecified), the growth inhibition was 74% (active).
With CCCCCCNCCCNc1c2cc(OC)ccc2nc2cccc([N+](=O)[O-])c12 the growth inhibition was 86% (active).
NC(=S)N1N=C2c3ccccc3CC[C@H]2[C@@H]1c1ccc(Cl)cc1 gave a growth inhibition of 51%.
For C/C(=N/NC(=S)Nc1ccccc1C)c1ccccn1, the growth inhibition was -9%.
In the case of O=C1/C(=C/c2ccc(Cl)c(Cl)c2)CNC/C1=C\c1ccc(Cl)c(Cl)c1, the growth inhibition is reported as 69%.
CC(C)OP(=O)(OC(C)C)C(=NCCO)NNc1ccc([N+](=O)[O-])cc1 showed a growth inhibition of 46%.
With N#CCC(=O)N/N=C(\c1ccccc1)C(c1ccccc1)C1(O)C(=O)Nc2c(Cl)ccc(Cl)c21 (stereo unspecified) the growth inhibition was 0%.
For CC(C)(CN1CCCCC1)C(=O)CC(SCCS(=O)(=O)O)c1ccccc1 (stereo unspecified), the growth inhibition was 6%.
COC1=CCC23C(=O)C=CC(=O)C2(C1)C(=O)c1ccccc1C3=O (stereo unspecified) showed a growth inhibition of 54%.
For CCCCN(CCCC)c1ccc(N=Nc2ccc(S(=O)(=O)O)cc2)cc1, the growth inhibition was 94% (active).
With c1ccc2nc3c(nc2c1)sc1ccccc13 the growth inhibition was 28%.
Work on O=C1c2ccccc2-c2ccc(N=Cc3ccccc3)cc21 yielded a growth inhibition of 23%.
With CNC(=S)N/N=C(/C)CCC/C(C)=N/NC(=S)NC the growth inhibition was 37%.
In the case of Nc1ccc(/C=C/c2ccc3cccnc3c2)cc1, the growth inhibition is reported as -2%.
Work on COc1ccc2c3c1OC(C)C31CC(=O)CCC1CC2 (stereo unspecified) yielded a growth inhibition of -4%.
CCOC(=O)Nc1ccc(C)c(NC(=O)OCC)c1 showed a growth inhibition of 19%.
Compound CCN(CC)CCNc1ccc2nc(C)n3c4ccc(OC)cc4c(=O)c1c23 has a growth inhibition of 26%.
In the case of C[N+](C)([O-])CCCNc1c2ccccc2nc2cccc([N+](=O)[O-])c12, the growth inhibition is reported as 89% (active).
For O=C(c1cc(=O)c2ccc(O)cc2o1)c1ccc(Cl)cc1Cl, the growth inhibition was 91% (active).
With CCCNC(=O)OCc1c(COC(=O)NCCC)c(-c2ccc(Cl)c(Cl)c2)n2c1CCC2 the growth inhibition was 26%.
With O=C(Cc1ccccc1)NN1C(=O)C(Cl)C1c1cc(Br)cc(Br)c1O (stereo unspecified) the growth inhibition was 95% (active).
CCOC(=O)C(Cc1c2ccccc2cc2ccccc12)(NC(C)=O)C(=O)OCC gave a growth inhibition of -2%.
With O=[N+]([O-])/C=C/c1cc2ccc3ccccc3c2[nH]1 the growth inhibition was 93% (active).
Compound Fc1ccc(Nc2ccc3ccccc3c2)cc1 has a growth inhibition of 44%.
With O=S1(=O)CCC2=CC(C(F)(F)F)=CC(C(F)(F)F)=CN21 the growth inhibition was 86% (active).
O=C(Cc1ccccc1)NNc1nc(NNC(=O)c2ccncc2)nc(Nc2ccc([N+](=O)[O-])cc2)n1 showed a growth inhibition of 58%.
Work on CCCCS/C(=C(/C#N)C(N)=O)c1cc2c([nH]1)CCCC2 yielded a growth inhibition of -36%.
With CCOC(=O)/C(=C\c1cccc(C)c1)C(C)=O the growth inhibition was 95% (active).
